Molecules are shown by their SMILES. This is part of a sample that, as a whole, favours compounds with a hit. Of some 83,000 tested, about 20% had one in any assay.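 Compound tested at a single concentration for 48 hours in 96-well plates; a percent growth value below 10 was scored as active.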 Unmarked numbers belong to inactive results. Active and inactive are the calls of the source.

The values below come from PubChem BioAssay (NCI).

Test systems include DU-145 prostate; K-562 leukemia; MALME-3M melanoma; MDA-MB-231 breast; SF-268 CNS; SF-295 CNS; SF-539 CNS; M14 melanoma; HCT-15 colon; SNB-75 CNS; SNB-19 CNS; U251 CNS; PC-3 prostate; SK-MEL-5 melanoma; UACC-62 melanoma; LOX IMVI melanoma; SK-MEL-28 melanoma; HT29 colon; RXF 393 renal.
Holding throughout (test): NCI-60 one-dose screen, 48 h (100 = growth as untreated, 0 = no growth, -100 = all killed)
What all share (settings): 10 µM unless noted

Turning to `Clc1nc(Cl)c2ncn(CC#CCn3cnc4c(Cl)nc(Cl)nc43)c2n1`, the growth in the assay on DU-145 prostate was -87.2% (active); with K-562 leukemia, -13% (active); with MALME-3M melanoma, -74.5% (active); in the assay with MDA-MB-231 breast, -52.6% (active); with SF-268 CNS, -37.8% (active); with SF-295 CNS, 5.67% (active). In addition, the growth was -65.7% (active) with SF-539 CNS; 7.78% (active) in the assay with M14 melanoma; -65.7% (active) with HCT-15 colon; 8.25% (active) in the assay with SNB-75 CNS; 12.2% in the assay on SNB-19 CNS; -75.8% (active) with U251 CNS. For the same molecule, the growth in the assay with PC-3 prostate is -72.1% (active); in the assay on SK-MEL-5 melanoma, -66.9% (active); with UACC-62 melanoma, -11.6% (active); with LOX IMVI melanoma, -83.4% (active); in the assay with SK-MEL-28 melanoma it was -26.1% (active).
As for `N#CC1(C#N)C(c2cccs2)NC(c2cccs2)C1(C#N)C#N` (stereo not given), the growth with DU-145 prostate is 102%; in the assay with K-562 leukemia, 95.8%; in the assay with MALME-3M melanoma it was 99.2%; in the assay on MDA-MB-231 breast it was 104%; in the assay on SF-268 CNS, 98.1%; in the assay with SF-295 CNS it was 95.6%. Besides, the growth is 97.6% with SF-539 CNS; 102% with M14 melanoma; 94.5% in the assay with HCT-15 colon; 103% with HT29 colon; 75.1% in the assay with SNB-75 CNS; 104% with U251 CNS. Moreover, the growth with PC-3 prostate was 94.6%; in the assay with SK-MEL-5 melanoma, 114%; in the assay with UACC-62 melanoma it was 101%; in the assay on LOX IMVI melanoma it was 93.9%; in the assay on SK-MEL-28 melanoma, 109%.
On to `COc1ccc2c(CCC(c3ccccc3)c3ccccc3)c3[n+](cc2c1OC)CCc1cc2c(cc1-3)OCO2`, for which the growth with DU-145 prostate is 18.5%; with K-562 leukemia, 6.12% (active); in the assay with MALME-3M melanoma it was -7.17% (active); in the assay on MDA-MB-231 breast, -28.7% (active); in the assay with SF-268 CNS, 19.8%; in the assay on SF-295 CNS, -15.8% (active). In addition, the growth in the assay on SF-539 CNS was 13.6%; in the assay on M14 melanoma, 2.51% (active); in the assay on HCT-15 colon, 47.1%; in the assay on HT29 colon it was 6.26% (active); with SNB-75 CNS it was 37.1%; with SNB-19 CNS it was 20.6%. Also, the growth was 10.5% with U251 CNS, -39.8% (active) in the assay on PC-3 prostate, -99.6% (active) in the assay with SK-MEL-5 melanoma and 3.87% (active) in the assay with SK-MEL-28 melanoma.
On to `COc1ccc2c(c1OC)C(=O)O[C@@H]2[C@H]1c2c(c(C#CC#Cc3ccc(F)c(F)c3)c3c(c2OC)OCO3)CCN1C`, for which the growth in the assay on DU-145 prostate was 103%; with K-562 leukemia, 87.1%; in the assay with MALME-3M melanoma, 91%; in the assay with MDA-MB-231 breast it was 90.9%; with SF-268 CNS, 95.9%; in the assay on SF-295 CNS, 95.6%. Besides, the growth was 94.9% in the assay on SF-539 CNS; 90.6% in the assay with M14 melanoma; 56.8% with HCT-15 colon; 89.6% with SNB-75 CNS; 103% in the assay with SNB-19 CNS; 88.4% with U251 CNS. The growth in the assay with PC-3 prostate was 50.8%; with SK-MEL-5 melanoma, 66.2%; in the assay with UACC-62 melanoma it was 69.5%; in the assay on LOX IMVI melanoma it was 90.9%; with SK-MEL-28 melanoma, 96.3%.
As for `C=CCC(=O)N[C@H](/C=C/C(=O)O)Cc1ccc(-c2cc(Cl)cc(Cl)c2)cc1`, the growth in the assay on DU-145 prostate was 106%; in the assay with K-562 leukemia, 96.7%; with MALME-3M melanoma, 99.9%; in the assay on MDA-MB-231 breast, 97.9%; in the assay on SF-268 CNS, 98.7%; in the assay on SF-295 CNS, 101%. In addition, the growth with SF-539 CNS is 94.6%; with M14 melanoma, 92.2%; in the assay on HCT-15 colon, 98.1%; in the assay with HT29 colon, 97.8%; in the assay on SNB-75 CNS it was 87%; with U251 CNS it was 83%. Besides, the growth was 80.6% in the assay on PC-3 prostate, 95.7% in the assay with SK-MEL-5 melanoma, 86.8% in the assay on UACC-62 melanoma and 96.9% in the assay on LOX IMVI melanoma.
As to `CCCCCCCC(=O)SCC/C=C/[C@@H]1CC(=O)NCc2nc(co2)C2=N[C@@](C)(CS2)C(=O)N[C@@H](C(C)C)C(=O)O1`, the growth in the assay with DU-145 prostate is 7.24% (active); with K-562 leukemia, 6.6% (active); in the assay on MALME-3M melanoma it was 5.59% (active); in the assay on MDA-MB-231 breast it was -1.69% (active); with SF-268 CNS it was 1.9% (active); in the assay on SF-295 CNS, -62.5% (active). The growth was 9.22% (active) in the assay on SF-539 CNS; -3.25% (active) in the assay on M14 melanoma; 0.603% (active) in the assay with HCT-15 colon; 2.22% (active) in the assay with HT29 colon; 26.1% with SNB-75 CNS; -61.2% (active) with U251 CNS. Moreover, the growth in the assay with PC-3 prostate is 9.75% (active); with SK-MEL-5 melanoma it was -93.5% (active); in the assay on UACC-62 melanoma it was -68% (active); with LOX IMVI melanoma, -97.2% (active); with SK-MEL-28 melanoma, -37.2% (active).
Take `COc1ccc2c(CCc3ccc(Cl)cc3)c3[n+](cc2c1OC)CCc1cc2c(cc1-3)OCO2`: the growth in the assay with DU-145 prostate is 67.5%; with K-562 leukemia, 33.5%; with MALME-3M melanoma it was 55.5%; in the assay with MDA-MB-231 breast it was 66.7%; in the assay on SF-268 CNS it was 49%; in the assay with SF-295 CNS it was 43.3%. Further, the growth in the assay with SF-539 CNS was 53.1%; in the assay with M14 melanoma, 37.9%; with HCT-15 colon it was 111%; with SNB-75 CNS it was 58%; with U251 CNS, 22.4%; with PC-3 prostate, 36.4%. For the same molecule, the growth with SK-MEL-5 melanoma was 18.2%; in the assay on UACC-62 melanoma, 30.1%; with SK-MEL-28 melanoma, 27.6%.
Consider `COc1cc2c(cc1OCCCCCCN1CCN(c3ncnc4ccccc34)CC1)N=CC1CCCN1C2=O` (stereo not given), for which the growth in the assay with DU-145 prostate is 4.65% (active); with K-562 leukemia, -15.9% (active); with MALME-3M melanoma it was -65.9% (active); with MDA-MB-231 breast, -29.1% (active); in the assay on SF-268 CNS, -2.27% (active); in the assay with SF-295 CNS, -45.5% (active). Besides, the growth in the assay with SF-539 CNS is -56.3% (active); with M14 melanoma, -85.5% (active); with HCT-15 colon it was -2.53% (active); in the assay on HT29 colon, 10.9%; in the assay on SNB-75 CNS it was -46.9% (active); in the assay with SNB-19 CNS it was 17%. In addition, the growth in the assay with U251 CNS is 0.0332% (active); in the assay on PC-3 prostate it was -23.1% (active); in the assay with UACC-62 melanoma, -95.8% (active); with LOX IMVI melanoma, -51.1% (active); in the assay with SK-MEL-28 melanoma it was -4.17% (active).
For the molecule `COc1cnc2c(c1)C(=O)c1c-2n(CCCN2CCC(O)CC2)c(=O)c2cc(Cl)ccc12`, the growth with DU-145 prostate was 22.8%; in the assay on K-562 leukemia it was -38.7% (active); in the assay on MDA-MB-231 breast, -28.4% (active); with RXF 393 renal it was 28.2%; in the assay with SF-268 CNS, 34.7%; in the assay on SF-295 CNS, 17.8%. In addition, the growth with SF-539 CNS was 14.7%; in the assay with M14 melanoma, 30.9%; with HCT-15 colon, -71.5% (active); in the assay on HT29 colon it was -54.6% (active); in the assay on SNB-75 CNS, 49.1%; with SNB-19 CNS it was 34.2%. Moreover, the growth was -76.7% (active) in the assay with U251 CNS; 41.9% with PC-3 prostate; 50.7% with SK-MEL-5 melanoma; 24.5% with UACC-62 melanoma; -86.3% (active) in the assay with LOX IMVI melanoma; 102% in the assay with SK-MEL-28 melanoma.
